The text below walks through data of a collection of fitness landscapes (doi:10.1038/s41467-024-54723-y).

Whole data set: some 18,000 sequences, median “TetR repression strength (sort-seq, GFP reporter)” near 0.23, cut for the highest 2% near 0.68. This excerpt belongs to a sample that is enriched for the highest values.

The target in this experiment is TetR (class B, Tn10) (UniProt P04483). The experiment can be described thus: TetR repression strength (sort-seq, GFP reporter) (relative to tetO2 = 1); higher = stronger repression. The note with it: E. coli. An outline of the steps: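 Escherichia coli SIG10-MAX cells carried a low-copy plasmid library in which eight operator positions were randomized between a constitutive promoter and sfGFP, and TetR was expressed constitutively. After 5 h of growth at 37 °C in LB with 50 µg/mL chloramphenicol, 10^6 cells were FACS-sorted into 13 fluorescence bins, and each bin was Illumina-sequenced. Repression strength was the top bin index plus one minus the read-weighted mean bin, divided by the value for the unaltered operator. Across three independent transformations, only library members with ≥30 reads in every replicate and a CV ≤0.5 were averaged.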
Sequence of TetR (class B, Tn10) (P04483 whole entry): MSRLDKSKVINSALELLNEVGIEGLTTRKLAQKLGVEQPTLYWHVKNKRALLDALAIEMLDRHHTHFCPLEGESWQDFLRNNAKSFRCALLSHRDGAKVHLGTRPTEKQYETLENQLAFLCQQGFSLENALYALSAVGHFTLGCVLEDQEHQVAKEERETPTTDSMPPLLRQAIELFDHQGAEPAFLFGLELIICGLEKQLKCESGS
Take TCCCCATCAGTCCTCGAGA: the TetR repression strength was 0.327. TCCCGCTGAGTGCCAGAGA displayed a TetR repression strength of 0.341. With TCCCTATCAGTCCTCGAGA the figure was 0.747.

For the sequence TCCCTCACAGTGGGGGAGA, the TetR repression strength is 0.189.

Turning to TCCCCGACAGTGACCGAGA, the TetR repression strength amounted to 1.08. To TCCCGTATAGTGGGGGAGA belongs 0.0618; to TCCCAATCAGTGTCAGAGA, 0.335; to TCCCTTTGAGTCTATGAGA, 0.804.

In the case of TCCCCTTGAGTCTGAGAGA, the TetR repression strength is 0.333. As to TCCCTATGAGTGCTAGAGA, the TetR repression strength was 0.452. TCCCCGGGAGTCCACGAGA returned a TetR repression strength of 0.252. With TCCCTGTAAGTGACGGAGA the figure was 0.796; with TCCCCACAAGTATCCGAGA, 0.296. With TCCCTATAAGTGATAGAGA the figure was 0.994; with TCCCATCCAGTCAAGGAGA, 0.595. The sequence TCCCGCTAAGTTAGGGAGA yielded a TetR repression strength of 0.286. With TCCCGAGGAGTGCTCGAGA the figure was 0.126; with TCCCCTTGAGTTTGTGAGA, 0.323; with TCCCATCTAGTATCTGAGA, 0.199. To TCCCTAGTAGTACGCGAGA belongs 0.0159; to TCCCATCTAGTGCGTGAGA, 0.708; to TCCCTTTTAGTGTGGGAGA, 0.317. In the case of TCCCAGTCAGTTCAGGAGA, the TetR repression strength is 0.096. With TCCCTGATAGTTGGCGAGA, the TetR repression strength was found to be 0.317. With TCCCGAGTAGTTATCGAGA the figure was 0.34; with TCCCTGCTAGTAGGAGAGA, 0.415; with TCCCTATGAGTACGAGAGA, 0.291. With TCCCTATCAGTGTTCGAGA the figure was 0.777. The sequence TCCCTGTTAGTGGGAGAGA registered a TetR repression strength of 0.189.

The sequence TCCCATAGAGTATGGGAGA gave a TetR repression strength of 0.0311. Sequence TCCCGGTGAGTGAAAGAGA had a TetR repression strength of 0.347. Consider TCCCTATGAGTGATAGAGA, for which the TetR repression strength was 0.765. Turning to TCCCAGGCAGTTGAGGAGA, the TetR repression strength turned out to be 0.216. To TCCCGATAAGTAGCTGAGA belongs 0.921; to TCCCTGTCAGTGATCGAGA, 0.734; to TCCCGGGGAGTTATCGAGA, 0.161. To TCCCAAAGAGTGGGCGAGA belongs 0.0498. On to TCCCAGGGAGTAGTTGAGA, for which the TetR repression strength was determined as 0.0889.

As for TCCCGTGCAGTTGCAGAGA, the TetR repression strength amounted to 0.376.

The sequence TCCCGGCCAGTCAAAGAGA yielded a TetR repression strength of 0.406.

On to TCCCTTTGAGTAAGGGAGA, for which the TetR repression strength worked out at 0.152. To TCCCCATTAGTGTACGAGA belongs 0.425. The sequence TCCCTTAGAGTGAGGGAGA had a TetR repression strength of 0.0732.

Regarding TCCCAGTAAGTGTCGGAGA, the TetR repression strength came to 0.811. To TCCCAGACAGTGATAGAGA belongs 0.384; to TCCCTGTCAGTGATAGAGA, 0.863; to TCCCAAGCAGTGAAAGAGA, 0.367. On to TCCCGTACAGTATAGGAGA, for which the TetR repression strength worked out at 0.0753.

With TCCCCGGAAGTCTAGGAGA, the TetR repression strength turned out to be 0.113. TCCCGAGCAGTGCCAGAGA showed a TetR repression strength of 0.684. To TCCCCTGTAGTTGTCGAGA belongs 0.123; to TCCCTGGTAGTTAGTGAGA, 0.141; to TCCCATCTAGTATCGGAGA, 0.908. In turn, TCCCGACCAGTGCAGGAGA returned a TetR repression strength of 0.805. TCCCGGTAAGTGAGAGAGA: the TetR repression strength turned out to be 0.502. The sequence TCCCTGTCAGTGACAGAGA yielded a TetR repression strength of 0.636. To TCCCCGGAAGTTGCGGAGA belongs 0.0399.

Regarding TCCCCCGCAGTCCCTGAGA, the TetR repression strength came to 0.333. Take TCCCCGGCAGTCGCAGAGA: the TetR repression strength was found to be 0.207. With TCCCAGTAAGTGGGGGAGA the figure was 0.196; with TCCCCAGGAGTCCGGGAGA, 0.332; with TCCCGTAGAGTCTCAGAGA, 0.257.

Regarding TCCCGGAGAGTATCAGAGA, the TetR repression strength was 0.893. To TCCCCGTGAGTCAGGGAGA belongs 0.152; to TCCCCACTAGTTAAGGAGA, 0.225; to TCCCCACTAGTCCGTGAGA, 0.279.

For the sequence TCCCTGGCAGTTTTTGAGA, the TetR repression strength came to 0.196. To TCCCTGCGAGTGGGGGAGA belongs 0.264; to TCCCTGCCAGTCTAGGAGA, 0.415; to TCCCGGTTAGTCGTTGAGA, 0.225. Regarding TCCCGGGCAGTAATCGAGA, the TetR repression strength turned out to be 0.121. In the case of TCCCTGCCAGTATAGGAGA, the TetR repression strength came out at 0.308. To TCCCGCTTAGTGAGGGAGA belongs 0.419. With TCCCTTTGAGTCTTTGAGA, the TetR repression strength was determined as 0.181. To TCCCGTCTAGTCTTTGAGA belongs 0.366; to TCCCTTCGAGTTCTGGAGA, 0.328. With TCCCAGTAAGTCAGAGAGA the figure was 0.066; with TCCCTGTAAGTCAGCGAGA, 0.494. For the sequence TCCCGGATAGTAGCGGAGA, the TetR repression strength worked out at 0.329.

Turning to TCCCCCCCAGTCGATGAGA, the TetR repression strength stood at 0.409. In turn, TCCCTTACAGTGCGTGAGA registered a TetR repression strength of 0.183. Turning to TCCCCTCGAGTGCCGGAGA, the TetR repression strength was determined as 0.442. With TCCCAGGCAGTCGGTGAGA the figure was 0.213. With TCCCGATCAGTGCTAGAGA the figure was 0.657; with TCCCTATGAGTGGCCGAGA, 0.402; with TCCCCACAAGTGAGGGAGA, 0.956. To TCCCTTTCAGTTTCAGAGA belongs 0.206; to TCCCACAGAGTATGTGAGA, 1.24; to TCCCTCTCAGTGATAGAGA, 0.866. Sequence TCCCTACCAGTGATCGAGA gave a TetR repression strength of 0.593. Consider TCCCCGATAGTCGTGGAGA, for which the TetR repression strength was 0.177. The sequence TCCCAGCGAGTAGACGAGA showed a TetR repression strength of 1.03.

TCCCTGGCAGTGATAGAGA had a TetR repression strength of 0.489.

Sequence TCCCGTCTAGTTTGTGAGA gave a TetR repression strength of 0.784. Turning to TCCCGGTCAGTGAGAGAGA, the TetR repression strength was found to be 0.591. To TCCCTCAGAGTGATAGAGA belongs 0.342. To TCCCGTTCAGTTCCTGAGA belongs 0.705; to TCCCATCCAGTCAATGAGA, 0.0518. TCCCTGGCAGTCGGGGAGA registered a TetR repression strength of 0.473. Consider TCCCTATAAGTGAGGGAGA, for which the TetR repression strength was determined as 0.237. To TCCCGCGGAGTGTAAGAGA belongs 0.256; to TCCCAGCCAGTTTTGGAGA, 0.298.
